Values joined by “and” are separate entries in the source; they are usually repeats but may differ in a detail not shown here. Equal values may be shown once. Some structures have more than one record in an assay (separate samples or runs), and their calls can disagree. Active and inactive are the calls of the source. Rule as the data show it: active = fold change permeability below about 0.7 or above about 1.3; inactive = in between.

The assay in a line: compounds altering in vitro BBB leakiness – cell-based, FITC-avidin fluorescence, HTS, primary screen (AID 1963498). Also: test concentration not given here. To be noted: brain endothelial barrier, actives lie on both sides.
As for `CC(C)[C@H]1CN[C@H](C(=O)O)[C@H]1CC(=O)O`, the fold change permeability was 1.1 (inactive).
In the case of `CC[C@@H]1C(=O)OC[C@@H]1Cc1cncn1C`, the fold change permeability is 1.3 (active) and 1.2 (inactive).
For `CNc1ccc2oc(C[C@H]3O[C@@]4(CC[C@H]3C)O[C@H]([C@H](C)C(=O)c3ccc[nH]3)[C@H](C)C[C@H]4C)nc2c1C(=O)O` the value was 1.2 (inactive).
For `c1ccc(C2CC2)c(OCC2=NCCN2)c1` the value was 1 (inactive); for `CN1CC[C@@]2(C)c3cc(O)ccc3N(C)C12` (stereo not given in full), 1.3 (active); for `CC(CCc1ccccc1)NC(C)C(O)c1ccc(O)cc1` (stereo not given), 0.8 (inactive).
For `CN(c1nc2ccccc2s1)C1CCN(C[C@H](O)COc2ccc(F)c(F)c2)CC1` the value was 1.6 (active).
`Cc1nnc2n1-c1sccc1C(c1ccccc1)=NC2`: the fold change permeability was 1.1 (inactive).
Turning to `C[N+]1(C)C2CCC1CC(OC(=O)C(CO)c1ccccc1)C2` (stereo not given), the fold change permeability was 1.1 (inactive).
For `CC(C)(C)c1cc(C(C)(C)C)c2c(c1)C(O)(C(F)(F)F)C(=O)O2` (stereo not given) the value was 1.2 (inactive).
For `CC(=O)[C@H]1CCC2C3CC[C@H]4C[C@H](O)CC[C@]4(C)C3CC[C@@]21C` (stereo not given in full) the value was 0.9 (inactive); for `CC(N)C(=O)OC(C)(C)Cc1ccc(Cl)cc1` (stereo not given), 1.1 (inactive).
For `NCC1(CC(=O)O)CCCCC1` the value was 0.9 (inactive); for `CC(C)C[C@H](NP(=O)(O)O[C@@H]1O[C@@H](C)[C@H](O)[C@@H](O)[C@H]1O)C(=O)N[C@@H](Cc1c[nH]c2ccccc12)C(=O)O`, 1.4 (active).
As to `CCCCCN(C)CCC(O)(P(=O)(O)O)P(=O)(O)O`, the fold change permeability was 1.8 (active).
For `CC1OC1P(=O)(O)O` (stereo not given) the value was 1.1 (inactive).
For `CC(C)(C)NCC(O)c1ccccc1Cl` (stereo not given) the value was 0.7 (active).
For `CC1=NN=C(c2ccc(N)cc2)c2cc3c(cc2C1)OCO3` the value was 1.1 (inactive).
Take `NCCc1ccc(O)cc1`: the fold change permeability is 0.7 (active).
For `CNCCc1c[nH]c2ccc(O)cc12` the value was 0.8 (inactive).
`O=P(O)(O)C(O)(Cc1cnc2ccccn12)P(=O)(O)O`: the fold change permeability was 0.8 (inactive).
For `COc1cc2c3c(c1OC)-c1ccccc1C[C@H]3N(C)CC2` the value was 1.9 (active); for `NC(Cc1cc(O)c(O)cc1O)C(=O)O` (stereo not given), 0.9 (inactive); for `NCCc1ccc(S(=O)(=O)F)cc1`, 1 (inactive).
For `O=C1CCCN1CC#CCN1CCCC1` the value was 0.8 (inactive).
Regarding `O=C(N[C@H]1CN2CCC1CC2)c1ccc(Cl)cc1`, the fold change permeability was 1.3 (active).
For `C=C(C)[C@H]1CN[C@H](C(=O)O)[C@H]1CC(=O)O` the value was 1.8 (active).
For `COc1ccc(OC)c(C(O)C(C)N)c1` (stereo not given) the value was 0.8 (inactive).
For `Nc1ncnc2c1ncn2[C@@H]1O[C@H](COP(=O)(O)CP(=O)(O)OP(=O)(O)O)[C@H](O)C1O` (stereo not given in full) the value was 0.9 (inactive); for `NC(=O)CN1CC(O)CC1=O` (stereo not given), 0.8 (inactive).
Turning to `CC(C)NP(=O)(NC(C)C)OP(=O)(NC(C)C)NC(C)C`, the fold change permeability is 1.1 (inactive).
For `O=P1(N(CCCl)CCCl)NCCCO1` (stereo not given) the value was 1 (inactive); for `COc1cc2c(c(OC)c1OC)-c1ccc(SC)c(=O)cc1[C@@H](NC(C)=O)CC2`, 1.7 (active); for `NNC(N)=O`, 1 (inactive).
For `C=C(C)[C@H]1Cc2c(ccc3c2O[C@@H]2COc4cc(OC)c(OC)cc4[C@@H]2C3=O)O1` the value was 1.7 (active).

Values taken from PubChem BioAssay.
